Source: PubChem BioAssay (Tox21)
Results filed as inconclusive are left out. The source made the active and inactive calls. Unless noted, calls follow the shape of the full dose curve.

Experiments:
[1] = Nuclear factor erythroid 2-related factor 2/antioxidant responsive element (Nrf2/ARE) small molecule agonists: qHTS cell viability counter screen in human keratinocytes (AID 1919968; active = well fitted curve in the direction sought with a large enough effect in the repeat runs; an effect the other way counts as inactive or inconclusive; also: nearly all actives have a fitted effect of over 55% in size)
How it was run: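 KeratinoSens HaCaT cells, 1,500/well, preincubated 5 h, then exposed to compounds in DMSO for 23 h at 37 C/5% CO2. Viability read as CellTiter-Fluor fluorescence after 1 h, in the same wells as the ARE-luciferase read.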

[2] = Nuclear factor erythroid 2-related factor 2/antioxidant responsive element (Nrf2/ARE) small molecule agonists: luciferase reporter gene qHTS assay in human keratinocytes (AID 1919969); also: nearly all actives have a fitted effect of over 35% in size; also: potency is read from the fitted curve at half-maximal effect
[3] = molecular target: Gonadotropin-releasing hormone receptor (Homo sapiens) (UniProt P30968); test: Human gonadotropin-releasing hormone receptor (GnRHR) small molecule agonists, calcium flux assay in GnRHR-HEK293 cells (AID 1920063); also: nearly all actives have a fitted effect of over 35% in size
How it was run: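 HEK293 cells stably expressing human GnRHR were dye-loaded for 1 h at 37 C. Compound was added in agonist mode and fluorescence (Ex/Em 480/540) recorded kinetically for 3 min. Fifteen concentrations, triplicates.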

[4] = molecular target: KiSS-1 receptor (Homo sapiens) (UniProt Q969F8); test: Human kisspeptin (KISS1R) small molecule agonists, calcium flux assay in KISS1R-HEK293 cells (AID 1920064; active = well fitted curve in the direction sought with a large enough effect in the repeat runs; an effect the other way counts as inactive or inconclusive)
How it was run: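 HEK293 cells stably expressing human KISS1R were loaded with calcium dye for 1 h at 37 C, then given compound; fluorescence (Ex/Em 480/540) was read kinetically for 3 min. Fifteen concentrations, triplicate.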

[5] = G protein-coupled receptor (GPCR) small molecule agonists, calcium flux assay: HEK293 wild type cell line counter screen (AID 1920065)
How it was run: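 Wild-type HEK293 cells plated 18 h, loaded with calcium dye 1 h at 37 C, then compounds added in agonist mode (ATP as positive control). Kinetic fluorescence Ex/Em 480/540 recorded 3 min at 1 sec intervals; 15 concentrations, triplicate.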

[6] = p53 small molecule agonists, cell-based qHTS assay with human liver microsomes (AID 1963577);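 also: p53 response element beta-lactamase reporter cells with liver microsomes plus NADPH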
How it was run: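 16 h, 37 C exposure of p53RE-bla cells to compounds with human liver microsomes and NADPH (0.5 mg/mL final each); detection via LiveBLAzer mixture, 2 h dark at room temperature.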

[7] = p53 small molecule agonists, cell-based qHTS assay with rat liver microsomes (AID 1963578)
How it was run: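 With rat liver microsomes and NADPH present (0.5 mg/mL final each), p53RE-bla cells are treated with compound for 16 h at 37 C. LiveBLAzer detection mixture is then applied for 2 h at room temperature in the dark.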

[8] = p53 small molecule agonists, cell-based qHTS assay with human liver microsomes: qHTS cell viability counter screen (AID 1963579); also: nearly all actives have a fitted effect of over 45% in size; also: potency is read from the fitted curve at half-maximal effect
How it was run: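 In this multiplexed counter screen, the reporter plates were subsequently treated with CellTiter-Glo so that cell viability, reflected by luminescence, could be recorded for p53RE-bla cells dosed 16 h with compounds under microsomal activation (HLM and NADPH).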

[9] = p53 small molecule agonists, cell-based qHTS assay with rat liver microsomes: qHTS cell viability counter screen (AID 1963580); also: nearly all actives have a fitted effect of over 45% in size
How it was run: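 p53RE-bla HCT-116 cells were exposed 16 h at 37 C to compounds with rat liver microsomes (0.5 mg/mL) and NADPH (0.5 mg/mL). Viability was measured in the same wells as ATP content by CellTiter-Glo luminescence.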

[10] = p53 small molecule agonists, cell-based qHTS assay: qHTS cell viability counter screen (AID 1963581); also: nearly all actives have a fitted effect of over 45% in size
How it was run: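 p53RE-bla HCT-116 cells, compounds added 5 h after plating and incubated 16 h at 37 C. Cytotoxicity measured in the same wells as intracellular ATP by CellTiter-Glo luminescence after 30 min at room temperature.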

[11] = p53 small molecule agonists, cell-based qHTS assay (AID 1963582; active = well fitted activation curve with a large enough effect in the signal ratio in the repeat runs, not every such curve was filed as active; the % refers to the signal ratio)
How it was run: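 p53RE-bla reporter cells, compounds added in DMSO after 5 h plating, incubated 16 h at 37 C. Beta-lactamase read via 2 h room-temperature LiveBLAzer B/G FRET substrate, fluorescence intensity.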

[12] = molecular target: Muscarinic acetylcholine receptor M1 (Homo sapiens) (UniProt P11229); test: Cholinergic receptor muscarinic 1 (CHRM1) small molecule antagonists, cell-based qHTS assay (AID 1963588); also: nearly all actives have a fitted effect of over 40% in size; also: potency is read from the fitted curve at half-maximal effect
How it was run: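 CHRM1-CHO calcium-flux assay, antagonist mode. Cells were seeded 18 h, dye-loaded 1 h at 37 C and given compound for 5 min at RT, then acetylcholine was added at 50nM. FDSS fluorescence was read 3 min; 15 concentrations, three runs.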

[13] = molecular target: Muscarinic acetylcholine receptor M1 (Homo sapiens) (UniProt P11229); test: Cholinergic receptor muscarinic 1 (CHRM1) small molecule agonists, cell-based qHTS assay (AID 1963589); also: nearly all actives have a fitted effect of over 35% in size
How it was run: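 CHO cells stably expressing human CHRM1 were loaded with calcium dye for 1 h at 37 C, then compound was added in agonist mode. Intracellular calcium fluorescence was followed kinetically at 1 s intervals. Fifteen concentrations were tested in three independent runs.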

[14] = cAMP Responsive Elements (CRE) small molecule agonists, cell-based qHTS assay (AID 1963590)
How it was run: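 CRE-bla HEK 293T cells, 2,000/well in DMEM with 10% dialyzed FBS and 25 mM HEPES, pre-incubated 18 h at 37 C, then exposed to compound 3 h at 37 C. Beta-lactamase reporter read with LiveBLAzer B/G FRET substrate after 2 h at room temperature.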

[15] = cAMP Responsive Elements (CRE) small molecule antagonists, cell-based qHTS assay (AID 1963591; active = well fitted inhibition curve with a large enough effect in the signal ratio in the repeat runs, not every such curve was filed as active; the % refers to the signal ratio)
How it was run: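 CRE-bla HEK293T cells plated 18 h, then given compound plus NKH477 at 0.25 uM final for 3 h at 37C. Beta-lactamase reporter read with LiveBLAzer B/G FRET substrate after 2 h at room temperature.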

[16] = molecular target: Beta-2 adrenergic receptor (Homo sapiens) (UniProt P07550); test: Adrenergic beta2 receptor (ADRB2) small molecule antagonists, cell-based qHTS assay (AID 1963592); also: series mostly up to about 92 µM; nearly all actives have a fitted effect of over 50% in size
How it was run: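 Cells (CHO, stable ADRB2 overexpression) incubated 18-20hr at 37C; compounds added from DMSO; agonist mix (1nM isoproterenol, 100uM IBMX, 25uM Ro-20-1724) added; 0.5hr RT; d2-cAMP and anti-cAMP-cryptate added; 1hr RT; 665/615 nm read.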

[17] = molecular target: D(2) dopamine receptor (Homo sapiens) (UniProt P14416); test: Dopamine D2 receptor (DRD2) small molecule agonists, cell-based qHTS assay (AID 1963594); also: nearly all actives have a fitted effect of over 35% in size
How it was run: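 HEK293 cells stably expressing human DRD2, pre-treated with PDE inhibitor Ro20-1724 (0.1 mM final) and compound 10 min at room temperature, then stimulated with NKH477 (200nM […]) for 30 min. cAMP read by HTRF (665/620 nm).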

[18] = molecular target: D(2) dopamine receptor (Homo sapiens) (UniProt P14416); test: Dopamine D2 receptor (DRD2) small molecule antagonists, cell-based qHTS assay (AID 1963595; active = well fitted inhibition curve with a large enough effect in the signal ratio in the repeat runs, with a control signal flat; the % refers to the signal ratio)
How it was run: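 DRD2-HEK293; 0.1 mM Ro20-1724; cpd 10 min RT; NKH477 200 nM + quinpirole 12 nM, 30 min RT; HTRF cAMP (cAMP-d2/anti-cAMP cryptate), 665/620 nm ratio after 1 h.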
% is scaled to controls: 0 for no effect and ±100 for the full control effect.

Muscarinic acetylcholine receptor M1 (Homo sapiens), sequence (P11229 whole entry, looked up): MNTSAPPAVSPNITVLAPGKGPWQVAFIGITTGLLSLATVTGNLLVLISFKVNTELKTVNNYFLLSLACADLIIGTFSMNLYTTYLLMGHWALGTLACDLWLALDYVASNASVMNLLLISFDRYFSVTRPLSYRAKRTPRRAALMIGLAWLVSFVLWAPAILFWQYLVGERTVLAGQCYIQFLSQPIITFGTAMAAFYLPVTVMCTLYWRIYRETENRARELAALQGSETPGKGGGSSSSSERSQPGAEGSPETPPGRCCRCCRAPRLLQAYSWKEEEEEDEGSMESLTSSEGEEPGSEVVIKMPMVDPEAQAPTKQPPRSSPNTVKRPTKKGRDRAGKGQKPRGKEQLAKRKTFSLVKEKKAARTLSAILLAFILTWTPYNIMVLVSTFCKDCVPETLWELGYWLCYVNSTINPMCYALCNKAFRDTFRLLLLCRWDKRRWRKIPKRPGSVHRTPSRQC
D(2) dopamine receptor (Homo sapiens), sequence (P14416 whole entry, looked up): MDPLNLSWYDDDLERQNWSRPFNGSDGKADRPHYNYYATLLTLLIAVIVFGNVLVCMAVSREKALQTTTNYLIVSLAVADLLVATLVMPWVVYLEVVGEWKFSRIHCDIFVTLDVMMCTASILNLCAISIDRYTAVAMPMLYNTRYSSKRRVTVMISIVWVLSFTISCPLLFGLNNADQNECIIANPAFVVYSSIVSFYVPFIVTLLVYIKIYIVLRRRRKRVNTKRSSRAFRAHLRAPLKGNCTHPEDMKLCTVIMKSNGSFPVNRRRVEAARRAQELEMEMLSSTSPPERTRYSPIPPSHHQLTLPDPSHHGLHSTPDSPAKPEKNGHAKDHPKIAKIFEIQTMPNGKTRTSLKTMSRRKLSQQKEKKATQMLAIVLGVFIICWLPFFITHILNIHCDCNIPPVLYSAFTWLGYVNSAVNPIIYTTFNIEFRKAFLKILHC
Gonadotropin-releasing hormone receptor (Homo sapiens), sequence (P30968 whole entry, looked up): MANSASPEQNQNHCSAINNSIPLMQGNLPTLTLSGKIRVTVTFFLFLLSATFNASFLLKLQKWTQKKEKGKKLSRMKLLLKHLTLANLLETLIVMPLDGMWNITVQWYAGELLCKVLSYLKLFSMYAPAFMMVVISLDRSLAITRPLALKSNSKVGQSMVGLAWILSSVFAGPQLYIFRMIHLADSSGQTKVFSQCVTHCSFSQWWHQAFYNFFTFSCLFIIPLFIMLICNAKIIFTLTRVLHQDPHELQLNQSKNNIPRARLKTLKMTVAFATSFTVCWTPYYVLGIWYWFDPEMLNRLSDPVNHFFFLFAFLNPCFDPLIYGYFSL
KiSS-1 receptor (Homo sapiens), sequence (Q969F8 whole entry, looked up): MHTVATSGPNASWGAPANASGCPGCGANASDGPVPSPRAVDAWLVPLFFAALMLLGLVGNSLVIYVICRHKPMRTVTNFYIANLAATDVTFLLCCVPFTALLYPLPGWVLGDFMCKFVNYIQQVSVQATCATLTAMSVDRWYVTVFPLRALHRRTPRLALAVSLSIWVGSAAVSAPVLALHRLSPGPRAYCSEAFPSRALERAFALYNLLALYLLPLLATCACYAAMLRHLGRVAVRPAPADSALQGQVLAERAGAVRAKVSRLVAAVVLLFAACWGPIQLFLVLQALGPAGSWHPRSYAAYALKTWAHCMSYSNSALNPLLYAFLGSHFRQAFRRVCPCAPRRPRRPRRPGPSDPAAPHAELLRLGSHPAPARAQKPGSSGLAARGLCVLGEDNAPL
Beta-2 adrenergic receptor (Homo sapiens), sequence (P07550 whole entry, looked up): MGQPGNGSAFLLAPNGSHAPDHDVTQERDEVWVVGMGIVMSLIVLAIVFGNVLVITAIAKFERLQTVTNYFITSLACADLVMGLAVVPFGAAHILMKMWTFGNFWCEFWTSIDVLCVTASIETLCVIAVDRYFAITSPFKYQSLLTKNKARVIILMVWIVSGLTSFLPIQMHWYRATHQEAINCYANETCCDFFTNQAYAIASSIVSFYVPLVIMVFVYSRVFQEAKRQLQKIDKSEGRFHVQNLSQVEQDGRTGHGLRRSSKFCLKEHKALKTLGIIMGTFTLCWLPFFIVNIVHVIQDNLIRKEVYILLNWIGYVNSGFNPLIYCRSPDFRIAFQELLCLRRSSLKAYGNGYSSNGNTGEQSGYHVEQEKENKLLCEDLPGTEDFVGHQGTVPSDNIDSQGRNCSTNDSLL

Cc1cc(S(=O)(=O)O)c(N)cc1Cl
inactive: Potency [1] | Potency [2] | Potency [3] | outcome [4] | outcome [5] | Potency [6] | Potency [7] | Potency [8] | Potency [9] | Potency [10] | Potency [11] | Potency [12] | Potency [13] | Potency [14] | Potency [15] | Potency [16] | Potency [17] | Potency [18]

CCCCCCCCCCCCCCCCCO
inactive: activity change, negative = cytotoxicity [1] 0.787% [at 19 µM] | activity, positive = activation [2] -1.74% [at 19 µM] | activity change [3] 4.53% [at 11.8 µM, stronger effect = higher value] | activation [4] 3.41% [at 15.8 µM] | activation [5] -0.253% [at 11.8 µM] | activation [6] 4.84% [at 13.5 µM] | activation [7] 1.18% [at 13.6 µM] | activity change, negative = cytotoxicity [8] -0.024% [at 13.5 µM] | activity change, negative = cytotoxicity [9] -2.14% [at 13.5 µM] | activity change, negative = cytotoxicity [10] 17.8% [at 13.5 µM] | activation [11] -2.02% [at 13.5 µM] | activity, negative = inhibition [12] -16.4% [at 12.6 µM] | activation [13] -0.0126% [at 15.8 µM] | activation [14] -0.514% [at 19 µM] | activity change, negative = inhibition [15] 0.936% [at 18.9 µM] | activity change, negative = inhibition [16] -1.56% [at 19 µM] | activity change, negative = inhibition [18] 6.26% [at 18.9 µM]

C=C(C)CCCC(C)CCO (stereo not given)
inactive: Potency [1] | Potency [2] | Potency [3] | outcome [4] | outcome [5] | Potency [6] | Potency [7] | Potency [8] | Potency [9] | Potency [10] | Potency [11] | Potency [12] | Potency [13] | Potency [14] | Potency [15] | Potency [16] | Potency [17] | Potency [18]

O=C(NCCO[N+](=O)[O-])c1cccnc1
inactive: Potency [1] | Potency [2] | Potency [3] | outcome [4] | outcome [5] | Potency [6] | Potency [7] | Potency [8] | Potency [9] | Potency [10] | Potency [11] | Potency [13] | Potency [14] | Potency [15] | Potency [16] | Potency [17] | Potency [18]

C/C=C(\C)C=O
inactive: Potency [1] | Potency [2] | Potency [3] | outcome [4] | outcome [5] | Potency [6] | Potency [7] | Potency [8] | Potency [9] | Potency [10] | Potency [11] | Potency [13] | Potency [14] | Potency [15] | Potency [16] | Potency [17] | Potency [18]

COc1cc2c(cc1N)oc1ccccc12
inactive: Potency [1] | Potency [3] | outcome [4] | outcome [5] | Potency [6] | Potency [7] | Potency [9] | Potency [10] | Potency [11] | Potency [13] | Potency [14] | Potency [15] | Potency [17] | Potency [18]
active: Potency [2] 62.4 µM | Potency [8] 33.1 µM

CCN(CC)CCOc1ccccc1C(=O)CCc1ccccc1
active: Potency [12] 2.31 µM
inactive: Potency [1] | Potency [2] | Potency [3] | outcome [4] | outcome [5] | Potency [6] | Potency [7] | Potency [8] | Potency [9] | Potency [10] | Potency [11] | Potency [13] | Potency [14] | Potency [16] | Potency [17] | Potency [18]
